Measured values from PubChem BioAssay (Tox21).
Records with an inconclusive call do not appear. Activity calls are given as the source filed them. Calls come from the whole dose curve; as a rule, active = well fitted curve in the direction sought with a large enough effect in the repeat runs; inconclusive = weak or mixed curves; inactive = no such curve, though single readings can be large; an effect the other way counts as inactive or inconclusive.

Legend:
[1] = Caspase-3/7 induction in HepG2 cells by small molecules, qHTS assay (AID 1346978); note: nearly all actives have a fitted effect of over 15% in size
In short: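 Caspase-3/7 induction was measured by Caspase-Glo 3/7 luminescence (30 min, room temperature) after a 17 hr compound exposure of wild-type HepG2 cells seeded at 2,000 per well and pre-incubated 5 hr.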

[2] = Caspase-3/7 induction in CHO-K1 cells by small molecules, qHTS assay (AID 1346980); note: nearly all actives have a fitted effect of over 15% in size; note: potency is the fitted concentration of half-maximal effect
In short: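 Luminescent Caspase-Glo 3/7 read (30min, room temperature) quantified apoptosis induction. Cells were wild-type CHO-K1, treated with compound for 17hr at 37 C and 5% CO2.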

[3] = Caspase-3/7 induction in HepG2 cells by small molecules, qHTS cell viability counter screen (AID 1346981); note: nearly all actives have a fitted effect of over 30% in size; note: potency is the fitted concentration of half-maximal effect; for activity change, negative = cytotoxicity: series mostly up to about 92 µM
In short: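 CellTiter-Fluor fluorescence measured viability in the same wells used for Caspase-Glo 3/7. HepG2 (wild type) at 2,000 cells/well were pre-incubated 5 hr, dosed, and given reagent at 16 hr, with 1 hr further at 37C.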

[4] = target: Nuclear receptor subfamily 1 group I member 2 (Homo sapiens) (UniProt O75469); experiment: Human pregnane X receptor (PXR) small molecule agonists, qHTS assay (AID 1346982); note: nearly all actives have a fitted effect of over 35% in size; note: potency is the fitted concentration of half-maximal effect
Chain of Nuclear receptor subfamily 1 group I member 2 (Homo sapiens) (O75469 whole entry, looked up): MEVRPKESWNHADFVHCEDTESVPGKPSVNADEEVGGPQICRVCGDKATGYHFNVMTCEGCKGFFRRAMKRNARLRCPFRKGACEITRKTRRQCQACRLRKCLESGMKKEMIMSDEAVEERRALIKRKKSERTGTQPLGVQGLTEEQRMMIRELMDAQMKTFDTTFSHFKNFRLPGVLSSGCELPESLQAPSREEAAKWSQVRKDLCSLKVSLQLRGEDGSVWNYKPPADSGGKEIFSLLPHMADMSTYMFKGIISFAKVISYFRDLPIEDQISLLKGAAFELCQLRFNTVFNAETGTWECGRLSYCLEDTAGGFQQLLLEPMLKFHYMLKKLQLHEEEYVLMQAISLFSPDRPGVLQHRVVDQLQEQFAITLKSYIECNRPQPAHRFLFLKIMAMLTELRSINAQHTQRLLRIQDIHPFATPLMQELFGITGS
In short: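 Agonist mode: luminescence from ONE-Glo after 24 h compound exposure at 37C in HepG2 cells carrying hPXR-responsive CYP3A4 luciferase, plated in charcoal-stripped serum medium 5 h beforehand.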

[5] = target: Cytochrome P450 2D6 (Homo sapiens) (UniProt P10635); experiment: Cytochrome P450 Family 2 Subfamily D Member 6 (CYP2D6) small molecule antagonists: luciferase reporter qHTS assay (AID 1671196); note: nearly all actives have a fitted effect of over 50% in size; note: potency is the fitted concentration of half-maximal effect; for activity change, negative = inhibition: series mostly up to about 120 µM
Chain of Cytochrome P450 2D6 (Homo sapiens) (P10635 whole entry, looked up): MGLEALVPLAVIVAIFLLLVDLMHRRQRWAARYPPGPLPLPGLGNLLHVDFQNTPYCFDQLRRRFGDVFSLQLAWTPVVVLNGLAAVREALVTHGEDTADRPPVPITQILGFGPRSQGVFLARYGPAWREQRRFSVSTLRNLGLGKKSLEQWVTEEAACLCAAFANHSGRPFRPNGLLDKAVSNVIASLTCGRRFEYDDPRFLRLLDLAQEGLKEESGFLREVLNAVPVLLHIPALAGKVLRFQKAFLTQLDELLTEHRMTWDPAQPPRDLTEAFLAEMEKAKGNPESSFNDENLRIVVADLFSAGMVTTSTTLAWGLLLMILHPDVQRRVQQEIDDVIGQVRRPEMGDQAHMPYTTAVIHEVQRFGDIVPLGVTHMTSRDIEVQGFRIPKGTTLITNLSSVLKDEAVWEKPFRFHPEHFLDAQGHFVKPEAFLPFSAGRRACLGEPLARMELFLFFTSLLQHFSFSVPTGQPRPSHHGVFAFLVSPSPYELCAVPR
In short: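 CYP2D6 activity was followed as luminescence from its luciferin product after a 1 h NADPH-driven reaction at room temperature. Enzyme-substrate mix and compound were pre-incubated for 10 min, and the signal was read 20 min after adding detection reagent.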

[6] = target: Cytochrome P450 2C19 (Homo sapiens) (UniProt P33261); experiment: Cytochrome P450 Family 2 Subfamily C Member 19 (CYP2C19) small molecule antagonists: luciferase reporter qHTS assay (AID 1671197); note: nearly all actives have a fitted effect of over 65% in size; note: potency is the fitted concentration of half-maximal effect; for activity change, negative = inhibition: series mostly up to about 120 µM
Chain of Cytochrome P450 2C19 (Homo sapiens) (P33261 whole entry, looked up): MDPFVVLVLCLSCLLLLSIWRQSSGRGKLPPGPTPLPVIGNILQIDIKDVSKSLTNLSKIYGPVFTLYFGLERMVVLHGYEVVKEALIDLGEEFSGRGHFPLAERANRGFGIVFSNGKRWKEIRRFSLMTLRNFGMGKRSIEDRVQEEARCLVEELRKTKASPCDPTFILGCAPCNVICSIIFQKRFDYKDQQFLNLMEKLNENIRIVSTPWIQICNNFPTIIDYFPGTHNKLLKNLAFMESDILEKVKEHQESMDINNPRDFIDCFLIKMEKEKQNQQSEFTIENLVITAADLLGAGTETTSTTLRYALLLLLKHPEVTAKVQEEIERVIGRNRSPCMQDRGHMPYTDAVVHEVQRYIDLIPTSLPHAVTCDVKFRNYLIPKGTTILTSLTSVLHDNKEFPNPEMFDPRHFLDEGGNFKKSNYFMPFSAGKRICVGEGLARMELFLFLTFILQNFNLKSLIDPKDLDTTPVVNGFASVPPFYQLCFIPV
In short: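 Enzyme-substrate mix with proluciferin substrate (P450-Glo CYP2C19 system) preincubated with compounds 10 min at room temperature; NADPH regeneration solution added, 37C for 1 h; detection reagent stops reaction, luminescence read after 20 min. Ketoconazole positive control.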

[7] = target: Nuclear receptor subfamily 1 group I member 2 (Homo sapiens) (UniProt O75469); experiment: Human pregnane X receptor (PXR) activation by small molecules, qHTS assay (AID 1346985); note: nearly all actives have a fitted effect of over 40% in size; note: potency is the fitted concentration of half-maximal effect
In short: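 DPX-2 cells (HepG2 co-transfected with a PXR response element and a CYP3A4-promoter luciferase construct) were seeded at 2,000 per well, rested 5 hr at 37C, then exposed to DMSO-dissolved compounds for 24 hr. Activation was read as luciferase luminescence.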

[8] = Caspase-3/7 induction in CHO-K1 cells by small molecules, qHTS cell viability counter screen (AID 1346979); note: nearly all actives have a fitted effect of over 35% in size; note: potency is the fitted concentration of half-maximal effect
In short: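 Following a 5hr settling period, CHO-K1 cells at 1,500 per well received DMSO-dissolved compounds. Cell viability was quantified 16hr later by CellTiter-Fluor fluorescence, measured after 1hr with reagent at 37C.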

[9] = target: Nuclear receptor subfamily 1 group I member 2 (Rattus norvegicus) (UniProt Q9R1A7); experiment: Rat pregnane X receptor (rPXR) activation by small molecules, qHTS assay (AID 1346983); settings: rPXR luciferase reporter cells, One-Glo luminescence, 24 h; max activation: stronger effect = higher value; note: nearly all actives have a fitted effect of over 20% in size; note: potency is the fitted concentration of half-maximal effect
Chain of Nuclear receptor subfamily 1 group I member 2 (Rattus norvegicus) (Q9R1A7 whole entry, looked up): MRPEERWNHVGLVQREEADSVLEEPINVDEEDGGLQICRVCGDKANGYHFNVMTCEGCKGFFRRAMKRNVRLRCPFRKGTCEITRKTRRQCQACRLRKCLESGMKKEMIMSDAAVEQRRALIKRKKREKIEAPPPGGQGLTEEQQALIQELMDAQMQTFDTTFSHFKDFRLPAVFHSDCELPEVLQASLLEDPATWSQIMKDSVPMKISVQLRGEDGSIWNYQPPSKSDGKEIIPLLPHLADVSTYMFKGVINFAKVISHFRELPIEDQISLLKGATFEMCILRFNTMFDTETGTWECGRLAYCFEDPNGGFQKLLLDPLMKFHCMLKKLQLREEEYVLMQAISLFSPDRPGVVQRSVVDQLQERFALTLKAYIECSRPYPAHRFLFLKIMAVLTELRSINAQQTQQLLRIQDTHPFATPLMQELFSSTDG
In short: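 Luminescent readout (One-Glo luciferase, 30 min room temperature) followed 24 hr compound treatment at 37 C of rPXR cells plated 2,000 per well and preincubated 5hr; qHTS format with compounds delivered in DMSO.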

[10] = target: Nuclear receptor subfamily 1 group I member 2 (Homo sapiens) (UniProt O75469); experiment: CYP3A4 induction through human pregnane X receptor (PXR) by small molecules, qHTS assay (AID 1346984); note: nearly all actives have a fitted effect of over 40% in size; note: potency is the fitted concentration of half-maximal effect
In short: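 Read-out is luminescence after One-Glo addition, following a 3 hr, 37C incubation with Luciferin-IPA CYP3A4 substrate (3uM final). Before that, compounds were on DPX-2 cells (HepG2 co-transfected with PXR element plus CYP3A4-promoter luciferase) for 24 hr at 37C.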
% is set by controls: 0 for no effect and ±100 for the full control effect.

CCCCCCCCCCCCCCOS(=O)(=O)O
inactive: Potency [1] | Potency [2] | Potency [3] | Potency [4] | Potency [5] | Potency [6]

CC(C)=CCC/C(C)=C/CC/C(C)=C/CO
inactive: Potency [1] | Potency [2] | Potency [3]
active: Potency [4] 43.3 µM | Potency [5] 39.9 µM | Potency [6] 4.48 µM

COC(C)(C)CCO
inactive: Potency [1] | Potency [2] | Potency [3] | Potency [4] | Potency [5] | Potency [6]

CCCCC/C=C\C/C=C\CCCCCCCC(=O)NC(C)c1ccccc1 (stereo not given)
active: Potency [4] 21.1 µM | Potency [5] 4.36 µM
inactive: Potency [1] | Potency [2] | Potency [3]

Cn1c(=O)cc(Oc2ccc(F)cc2F)c2cnc(NCC(C)(C)O)nc21
inactive: Potency [1] | Potency [2] | Potency [3]
active: Potency [4] 43.3 µM | Potency [6] 71 µM

CC1OC(=O)C(C)OC1=O (stereo not given)
inactive: Potency [1] | Potency [2] | Potency [3] | Potency [4] | Potency [5] | Potency [6]

CCOC(=O)C1=C[C@]2(CC)CCCN3CCc4c(n1c1ccccc41)[C@@H]32
active: Potency [4] 2.37 µM | Potency [5] 2.75 µM
inactive: Potency [1] | Potency [2] | Potency [3]

Cc1oc(-c2ccccc2)nc1CCOc1cccc2c1ccn2CCC(=O)O
inactive: Potency [1] | Potency [2] | Potency [4] | Potency [5]
active: Potency [3] 34.4 µM

CNCCCCOc1ccccc1Cc1ccccc1
active: Potency [5] 2.45 µM
inactive: Potency [2] | Potency [3] | Potency [4] | Potency [7]

CCCCCCCCCc1ccc(OCCOCCO)cc1
inactive: Potency [2] | max activation [9] -12.1% | Potency [10] | Potency [7]
active: Potency [8] 18.1 µM | Potency [3] 20.4 µM | Potency [4] 6.44 µM | Potency [5] 23.6 µM | Potency [6] 16.7 µM

CCCCCCCC#N
inactive: Potency [2] | Potency [3] | Potency [5] | Potency [6]

CN(C)CCN(Cc1ccc(Cl)cc1)c1ccccn1
inactive: Potency [1] | Potency [2] | Potency [3]
active: Potency [5] 0.275 µM

CCN(CC)CCOC(=O)C(Cc1cccc2ccccc12)CC1CCCO1 (stereo not given)
active: Potency [5] 2.75 µM
inactive: Potency [1] | Potency [2] | Potency [3] | max activation [9] 10.4%

COc1ccc(C(=O)c2ccc(OC)cc2O)c(O)c1
inactive: Potency [1] | Potency [2]
active: Potency [4] 27.5 µM | Potency [6] 0.802 µM

CCc1c(C(=O)NN2CCCCC2)nn(-c2ccc(Cl)cc2Cl)c1-c1ccc(Br)cc1
active: Potency [4] 48.6 µM
inactive: Potency [1] | Potency [2] | Potency [5]

COc1cc2nc(N3CCN(C(=O)C4COc5ccccc5O4)CC3)nc(N)c2cc1OC (stereo not given)
inactive: Potency [1] | Potency [2] | max activation [9] -0.947% | Potency [5] | Potency [6]

CN(C)c1ccc(/C=C/c2ccc([N+](=O)[O-])cc2)cc1
inactive: caspase activation [1] 0.696% [at 8.39 µM] | caspase-3/7 activation [2] -2.91% [at 8.39 µM] | activity change, negative = cytotoxicity [3] 14.3% [at 8.39 µM] | activity change, negative = inhibition [6] 15.9% [at 10.5 µM]

CN(C)C(=O)NC1(c2ccccc2)CCN(CC[C@@]2(c3ccc(F)c(F)c3)CN(C(=O)c3ccccc3)CCO2)CC1
inactive: Potency [1] | Potency [2]
active: Potency [4] 8.02 µM | Potency [5] 26.2 µM

Clc1ccc(Cn2c(CN3CCCC3)nc3ccccc32)cc1
active: Potency [5] 1.74 µM
inactive: Potency [1] | Potency [2] | Potency [3]

Cc1cccc(Nc2ccccc2)c1
inactive: Potency [8] | Potency [2] | Potency [3]

CCOC(=O)NCCOc1ccc(Oc2ccccc2)cc1
active: Potency [4] 21.7 µM | Potency [5] 35.6 µM | Potency [6] 6.33 µM
inactive: Potency [1] | Potency [2]

CC(=O)c1ccc2c(c1)N(CCCN(C)C)c1ccccc1S2
active: Potency [5] 1.95 µM
inactive: Potency [1] | Potency [2] | Potency [4] | max activation [9] -2.15% | Potency [10] | Potency [7]

Brc1c2ccccc2cc2ccccc12
active: Potency [4] 61.8 µM
inactive: Potency [2] | Potency [3] | Potency [5]

CCCOC(C(=O)OC1CCN(C)CC1)(c1ccccc1)c1ccccc1
active: Potency [9] 15.8 µM | Potency [10] 28.2 µM | Potency [7] 14.1 µM | Potency [5] 7.76 µM
inactive: Potency [1] | Potency [2]

CCCCc1ncc(/C=C(\Cc2cccs2)C(=O)O)n1Cc1ccc(C(=O)O)cc1
inactive: Potency [1] | Potency [2] | Potency [3] | max activation [9] -2.02% | Potency [5] | Potency [6]

C#C[C@]1(O)CC[C@H]2[C@@H]3CCc4cc(OC5CCCC5)ccc4[C@H]3CC[C@@]21C
inactive: Potency [1] | Potency [2] | Potency [3] | max activation [9] -3.04% | Potency [5]

O=C(Nc1ccccc1)c1ccccc1O
active: Potency [4] 6.86 µM | Potency [5] 35.6 µM
inactive: Potency [1] | Potency [2]

COc1cc2nc(N(C)CCCNC(=O)C3CCCO3)nc(N)c2cc1OC (stereo not given)
inactive: Potency [1] | Potency [2] | Potency [3] | max activation [9] -4.32% | Potency [10] | Potency [7] | Potency [6]

CC(C)OC(=O)C(C)N(C(=O)c1ccccc1)c1ccc(F)c(Cl)c1 (stereo not given)
inactive: Potency [1] | Potency [2] | Potency [5]
active: Potency [4] 2.73 µM | Potency [6] 3.56 µM

COc1ccc(S(=O)(=O)N2C(=O)[C@@](c3ccccc3OC)(N3C[C@H](O)C[C@H]3C(=O)N(C)C)c3cc(Cl)ccc32)c(OC)c1
active: Potency [8] 30.6 µM | Potency [2] 61.1 µM | Potency [3] 30.6 µM | Potency [4] 61.1 µM | Potency [6] 31.7 µM

CC(C)C[C@H]1C(=O)N2CCC[C@H]2[C@]2(O)O[C@](NC(=O)[C@@H]3C=C4c5cccc6[nH]c(Br)c(c56)C[C@H]4N(C)C3)(C(C)C)C(=O)N12
inactive: Potency [1] | Potency [2] | max activation [9] 0.513% | Potency [10] | Potency [5]
active: Potency [3] 16.4 µM | Potency [6] 21.4 µM
